# Compounds without any hit were thinned out: in the full panel of roughly 79,000, 15% have a hit. A number with no mark means an inactive call. Calls of active or inactive are those of the source. Cut-off read from the data, not from the text of the source: active = growth inhibition above about 70%; inactive = the rest.
# What was measured:
# [1] = NCI Yeast Anticancer Drug Screen. Data for the rad52 strain (AID 147);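 note: 0% = growth of vehicle-treated control cultures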; conditions: S. cerevisiae rad52 mutant growth inhibition, stronger effect = higher value
# Summary of the method: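 Here a repair-compromised yeast strain receives each compound; its growth is then quantified and normalised to vehicle-only controls.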
# [2] = NCI Yeast Anticancer Drug Screen. Data for the wt1 strain (AID 149);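 note: 0% = growth of vehicle-treated wt1 cultures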; conditions: S. cerevisiae wt1 strain (SPY 50644) growth inhibition, stronger effect = higher value
# Summary of the method: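 Compounds are added to wt1 yeast cultures. Growth is then measured. Inhibition is expressed relative to vehicle-treated controls.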
# [3] = NCI Yeast Anticancer Drug Screen. Data for the rad50EPP+ strain (AID 151);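 note: 0% = growth of vehicle-treated control cultures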; conditions: S. cerevisiae rad50 mutant strain, stronger effect = higher value
# Summary of the method: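 Read-out is yeast growth inhibition relative to vehicle; cells used were the rad50EPP+ strain.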
# [4] = NCI Yeast Anticancer Drug Screen. Data for the rad50 strain (AID 155);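 note: 0% = growth of vehicle-only cultures of the same strain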; conditions: S. cerevisiae rad50 strain growth inhibition, stronger effect = higher value
# Summary of the method: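 Inhibition values express reduced yeast growth in compound-treated cultures relative to vehicle-treated controls.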
# [5] = NCI Yeast Anticancer Drug Screen. Data for the mec2-1 strain (AID 157); conditions: S. cerevisiae mec2-1 strain, stronger effect = higher value
# Summary of the method: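 Using mec2-1 yeast: add compound, measure growth, express inhibition versus vehicle-treated cultures.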
# [6] = NCI Yeast Anticancer Drug Screen. Data for the rad14 strain (AID 159);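 note: 0% = growth of vehicle-treated control cultures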; conditions: S. cerevisiae rad14 strain growth inhibition, stronger effect = higher value
# Summary of the method: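 A mutant yeast strain defective in DNA damage repair is treated with compound; inhibition of its growth is scored against untreated, vehicle-exposed cultures.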
# [7] = NCI Yeast Anticancer Drug Screen. Data for the sgs1 mgt1 strain (AID 161);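 note: 0% = growth of cultures given vehicle only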; conditions: S. cerevisiae sgs1 mgt1 strain, stronger effect = higher value
# Summary of the method: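 This yeast growth screen uses a strain with defined DNA-repair lesions; compound-treated growth is compared with vehicle-treated growth.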
# [8] = NCI Yeast Anticancer Drug Screen. Data for the CLN2oe strain (AID 163);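 note: 0% = growth of vehicle-only control cultures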; conditions: S. cerevisiae CLN2oe strain, stronger effect = higher value
# Summary of the method: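 Whole-cell yeast growth assay. A strain engineered for altered cell-cycle control received compound, and inhibition relative to vehicle-treated cultures was recorded.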
# [9] = NCI Yeast Anticancer Drug Screen. Data for the cln2 rad14 strain (AID 165);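 note: 0% = growth equal to vehicle treated cultures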; conditions: S. cerevisiae cln2 rad14 strain, stronger effect = higher value
# Summary of the method: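 Yeast strain cln2 rad14, bearing defects in cell cycle control and DNA repair, serves as the test system; values reflect growth inhibition compared with vehicle.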
# [10] = NCI Yeast Anticancer Drug Screen. Data for the bub3 strain (AID 167); conditions: S. cerevisiae bub3 mutant strain, stronger effect = higher value
# Summary of the method: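 Steps: expose the mutant yeast strain to compound; grow alongside vehicle-treated cultures; measure growth; express inhibition against the vehicle cultures.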
# [11] = NCI Yeast Anticancer Drug Screen. Data for the mlh1 strain (AID 171);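 note: 0% = growth of vehicle-treated control cultures of the same strain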; conditions: S. cerevisiae mlh1 strain growth inhibition, stronger effect = higher value
# Summary of the method: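 A yeast strain with a defined genetic lesion serves as the test organism. Cultures receive compound or vehicle, and growth is measured.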
# [12] = NCI Yeast Anticancer Drug Screen. Data for the mlh1 rad18 strain (AID 175); conditions: S. cerevisiae mlh1 rad18 strain growth inhibition, stronger effect = higher value
# Summary of the method: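 Steps: expose repair-defective yeast to compound; measure growth; express inhibition against vehicle-treated controls.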
# [13] = NCI Yeast Anticancer Drug Screen. Data for the rad18 strain (AID 177); conditions: S. cerevisiae rad18 mutant growth inhibition, stronger effect = higher value
# Summary of the method: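 Measured value is growth inhibition of a yeast strain bearing a DNA repair alteration, referenced to vehicle-treated cells.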
# [14] = at 5.0 µM (retest, dose inferred, filed as 0.5)
# [15] = at 50.0 µM (retest, dose inferred, filed as 5.0)
structure (smiles),measurement,setting,value
COC(COC(=O)N1CCN(C=O)CC1)C1=C(N2CC2)C(=O)C(C)=C(N2CC2)C1=O (stereo not drawn),growth inhibition,[1]; at 1.2 µM,4%
same,growth inhibition,[1]; at 3.7 µM,18%
same,growth inhibition,[1]; at 11.0 µM,30%
same,growth inhibition,[1]; at 33.0 µM,66%
same,growth inhibition,[1]; at 100.0 µM,79% (active)
same,growth inhibition,[2]; at 1.2 µM,10%
same,growth inhibition,[2]; at 3.7 µM,12%
same,growth inhibition,[2]; at 11.0 µM,22%
same,growth inhibition,[2]; at 33.0 µM,39%
same,growth inhibition,[2]; at 100.0 µM,47%
same,growth inhibition,[3]; at 1.2 µM,-44%
same,growth inhibition,[3]; at 3.7 µM,-38%
same,growth inhibition,[3]; at 11.0 µM,-35%
same,growth inhibition,[3]; at 33.0 µM,-8%
same,growth inhibition,[3]; at 100.0 µM,-5%
same,growth inhibition,[4]; at 1.2 µM,17%
same,growth inhibition,[4]; at 3.7 µM,35%
same,growth inhibition,[4]; [14],64%
same,growth inhibition,[4]; at 11.0 µM,43%
same,growth inhibition,[4]; at 33.0 µM,53%
same,growth inhibition,[4]; [15],22%
same,growth inhibition,[4]; at 50.0 µM,35.3%
same,growth inhibition,[4]; at 100.0 µM,79% (active)
same,growth inhibition,[5]; at 1.2 µM,-6%
same,growth inhibition,[5]; at 3.7 µM,1%
same,growth inhibition,[5]; [14],19%
same,growth inhibition,[5]; at 11.0 µM,6%
same,growth inhibition,[5]; at 33.0 µM,36%
same,growth inhibition,[5]; [15],35%
same,growth inhibition,[5]; at 50.0 µM,32.9%
same,growth inhibition,[5]; at 100.0 µM,67%
same,growth inhibition,[6]; at 1.2 µM,4%
same,growth inhibition,[6]; at 3.7 µM,1%
same,growth inhibition,[6]; at 11.0 µM,6%
same,growth inhibition,[6]; at 33.0 µM,39%
same,growth inhibition,[6]; at 100.0 µM,74% (active)
same,growth inhibition,[7]; [14],-8%
same,growth inhibition,[7]; [15],26%
same,growth inhibition,[7]; at 50.0 µM,40.4%
same,growth inhibition,[8]; at 1.2 µM,12%
same,growth inhibition,[8]; at 3.7 µM,23%
same,growth inhibition,[8]; at 11.0 µM,25%
same,growth inhibition,[8]; at 33.0 µM,29%
same,growth inhibition,[8]; at 100.0 µM,53%
same,growth inhibition,[9]; [14],-11%
same,growth inhibition,[9]; [15],27%
same,growth inhibition,[9]; at 50.0 µM,34.5%
same,growth inhibition,[10]; at 1.2 µM,-18%
same,growth inhibition,[10]; at 3.7 µM,-3%
same,growth inhibition,[10]; [14],-2%
same,growth inhibition,[10]; at 11.0 µM,-4%
same,growth inhibition,[10]; at 33.0 µM,10%
same,growth inhibition,[10]; [15],1%
same,growth inhibition,[10]; at 50.0 µM,-10.2%
same,growth inhibition,[10]; at 100.0 µM,18%
same,growth inhibition,[11]; at 1.2 µM,-7%
same,growth inhibition,[11]; at 3.7 µM,-32%
same,growth inhibition,[11]; at 11.0 µM,-9%
same,growth inhibition,[11]; at 33.0 µM,17%
same,growth inhibition,[11]; at 100.0 µM,38%
same,growth inhibition,[12]; [14],23%
same,growth inhibition,[12]; [15],74% (active)
same,growth inhibition,[12]; at 50.0 µM,79.4% (active)
same,growth inhibition,[13]; at 1.2 µM,26%
same,growth inhibition,[13]; at 3.7 µM,59%
same,growth inhibition,[13]; at 11.0 µM,79% (active)
same,growth inhibition,[13]; at 33.0 µM,89% (active)
same,growth inhibition,[13]; at 100.0 µM,93% (active)
